Our source for the red/green cell ratio (normalised) and normalised cell number values is PubChem BioAssay.

The source made the active and inactive calls.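 Rule for the calls: active = compounds killing one labelled cell type while sparing the other, by normalised counts and ratio limits, not self-fluorescent; inactive = the rest.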

A short description of the first test: EMT-state selective cytotoxicity in co-culture – imaging, PC-3E GFP, TEM4-18 mCherry, primary screen (AID 1345086).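 For red/green cell ratio (normalised): normalised mesenchymal count divided by normalised epithelial count so high means epithelial killing.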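 Note: cells exposed to compound for 72 h before imaging.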 Conditions: PC-3E GFP / TEM4-18 mCherry co-culture, imaging cell counts; at 1 µM; actives lie on both sides; counts scaled to control wells, 1 = unselective.
For the compound `CS(=O)(=O)c1ccc(C2=C(c3ccccc3)C(=O)OC2)cc1`, the red/green cell ratio (normalised) is 0.98 (inactive).

As to `Cc1cccc(C)c1NC(=O)C1CCCCN1C` (configuration not stated), the red/green cell ratio (normalised) is 1.21 (inactive).

Take `COc1ccc(/C=C/C(=O)Nc2ccccc2C(=O)O)cc1OC`: the red/green cell ratio (normalised) was 0.8 (inactive).

`CCCCC(=O)N(Cc1ccc(-c2ccccc2-c2nn[nH]n2)cc1)[C@H](C(=O)O)C(C)C`: the red/green cell ratio (normalised) is 1.14 (inactive).

Turning to `CC(C(=O)O)c1ccc(-c2ccccc2)c(F)c1` (configuration not stated), the red/green cell ratio (normalised) was 1.1 (inactive).

In the case of `Nc1ncnc2c1ncn2[C@@H]1O[C@H](CO)[C@@H](O)[C@@H]1O`, the red/green cell ratio (normalised) was 0.96 (inactive).

`CN(C)c1nc(N(C)C)nc(N(C)C)n1`: the red/green cell ratio (normalised) is 1.11 (inactive).

Regarding `Cc1occc(=O)c1O`, the red/green cell ratio (normalised) is 0.9 (inactive).

As to `COc1ccc(-c2cc(=O)c3c(OC)c(OC)c(OC)c(OC)c3o2)cc1OC`, the red/green cell ratio (normalised) was 1.15 (inactive).

For the compound `CC(C)NCC(O)COc1cccc2ccccc12` (configuration not stated), the red/green cell ratio (normalised) was 1.4 (inactive).

As to `COC(=O)[C@H](c1ccccc1Cl)N1CCc2sccc2C1`, the red/green cell ratio (normalised) was 1.19 (inactive).

With `C[N+]1(C)CCCC(OC(=O)C(O)(c2ccccc2)c2ccccc2)C1` (configuration not stated), the red/green cell ratio (normalised) was 1.05 (inactive).

Consider `O=[N+]([O-])c1cccc2cn[nH]c12`, for which the red/green cell ratio (normalised) was 0.79 (inactive).

Take `C[C@H]1COc2c(N3CCN(C)CC3)c(F)cc3c(=O)c(C(=O)O)cn1c23`: the red/green cell ratio (normalised) is 1.01 (inactive).

`CC(C)NCC(O)COc1ccc(CC(N)=O)cc1` (configuration not stated): the red/green cell ratio (normalised) is 0.99 (inactive).

With `CNCCC(Oc1ccc(C(F)(F)F)cc1)c1ccccc1` (configuration not stated), the red/green cell ratio (normalised) was 1 (inactive).

For `CC1=C(/C=C/C(C)=C/C=C/C(C)=C\C(=O)O)C(C)(C)CCC1`, the red/green cell ratio (normalised) is 1.29 (inactive).

As to `CCc1ccc(CCOc2ccc(CC3SC(=O)NC3=O)cc2)nc1` (configuration not stated), the red/green cell ratio (normalised) was 1.07 (inactive).

Consider `CC[C@H]1OC(=O)[C@H](C)[C@@H](O[C@H]2C[C@@](C)(OC)[C@@H](O)[C@H](C)O2)[C@H](C)[C@@H](O[C@@H]2O[C@H](C)C[C@H](N(C)C)[C@H]2O)[C@](C)(OC)C[C@@H](C)C(=O)[C@H](C)[C@@H](O)[C@]1(C)O`, for which the red/green cell ratio (normalised) is 0.75 (inactive).

Still in this test, the particulars now being: PC-3E GFP / TEM4-18 mCherry co-culture, imaging cell counts; measured here: epithelial PC-3E GFP cell survival; at 1 µM.
With `CS(=O)(=O)c1ccc(C2=C(c3ccccc3)C(=O)OC2)cc1`, the normalised cell number was determined as 0.93.

In the case of `Cc1cccc(C)c1NC(=O)C1CCCCN1C` (configuration not stated), the normalised cell number was determined as 1.19.

Consider `COc1ccc(/C=C/C(=O)Nc2ccccc2C(=O)O)cc1OC`, for which the normalised cell number worked out at 1.21.

`CCCCC(=O)N(Cc1ccc(-c2ccccc2-c2nn[nH]n2)cc1)[C@H](C(=O)O)C(C)C`: the normalised cell number was found to be 1.14.

In turn, `CC(C(=O)O)c1ccc(-c2ccccc2)c(F)c1` (configuration not stated) showed a normalised cell number of 1.07.

As to `Nc1ncnc2c1ncn2[C@@H]1O[C@H](CO)[C@@H](O)[C@@H]1O`, the normalised cell number worked out at 0.99.

As to `CN(C)c1nc(N(C)C)nc(N(C)C)n1`, the normalised cell number was found to be 0.98.

The compound `Cc1occc(=O)c1O` had a normalised cell number of 1.16.

Consider `COc1ccc(-c2cc(=O)c3c(OC)c(OC)c(OC)c(OC)c3o2)cc1OC`, for which the normalised cell number is 0.98.

In turn, `CC(C)NCC(O)COc1cccc2ccccc12` (configuration not stated) registered a normalised cell number of 0.94.

In turn, `COC(=O)[C@H](c1ccccc1Cl)N1CCc2sccc2C1` displayed a normalised cell number of 1.15.

In turn, `C[N+]1(C)CCCC(OC(=O)C(O)(c2ccccc2)c2ccccc2)C1` (configuration not stated) displayed a normalised cell number of 1.31.

The compound `O=[N+]([O-])c1cccc2cn[nH]c12` registered a normalised cell number of 1.44.

`C[C@H]1COc2c(N3CCN(C)CC3)c(F)cc3c(=O)c(C(=O)O)cn1c23` had a normalised cell number of 1.12.

In turn, `CC(C)NCC(O)COc1ccc(CC(N)=O)cc1` (configuration not stated) gave a normalised cell number of 1.11.

As for `CNCCC(Oc1ccc(C(F)(F)F)cc1)c1ccccc1` (configuration not stated), the normalised cell number was 1.16.

`CC1=C(/C=C/C(C)=C/C=C/C(C)=C\C(=O)O)C(C)(C)CCC1` displayed a normalised cell number of 0.91.

On to `CCc1ccc(CCOc2ccc(CC3SC(=O)NC3=O)cc2)nc1` (configuration not stated), for which the normalised cell number stood at 1.18.

`CC[C@H]1OC(=O)[C@H](C)[C@@H](O[C@H]2C[C@@](C)(OC)[C@@H](O)[C@H](C)O2)[C@H](C)[C@@H](O[C@@H]2O[C@H](C)C[C@H](N(C)C)[C@H]2O)[C@](C)(OC)C[C@@H](C)C(=O)[C@H](C)[C@@H](O)[C@]1(C)O` returned a normalised cell number of 1.39.

The same test, now with this note: PC-3E GFP / TEM4-18 mCherry co-culture, imaging cell counts; measured here: mesenchymal TEM4-18 mCherry cell survival; at 1 µM.
The compound `CS(=O)(=O)c1ccc(C2=C(c3ccccc3)C(=O)OC2)cc1` registered a normalised cell number of 0.92.

Regarding `Cc1cccc(C)c1NC(=O)C1CCCCN1C` (configuration not stated), the normalised cell number was 1.44.

The compound `COc1ccc(/C=C/C(=O)Nc2ccccc2C(=O)O)cc1OC` showed a normalised cell number of 0.98.

In turn, `CCCCC(=O)N(Cc1ccc(-c2ccccc2-c2nn[nH]n2)cc1)[C@H](C(=O)O)C(C)C` displayed a normalised cell number of 1.3.

`CC(C(=O)O)c1ccc(-c2ccccc2)c(F)c1` (configuration not stated) returned a normalised cell number of 1.18.

The compound `Nc1ncnc2c1ncn2[C@@H]1O[C@H](CO)[C@@H](O)[C@@H]1O` gave a normalised cell number of 0.95.

As to `CN(C)c1nc(N(C)C)nc(N(C)C)n1`, the normalised cell number was found to be 1.08.

As for `Cc1occc(=O)c1O`, the normalised cell number stood at 1.05.

Consider `COc1ccc(-c2cc(=O)c3c(OC)c(OC)c(OC)c(OC)c3o2)cc1OC`, for which the normalised cell number came to 1.13.

For `CC(C)NCC(O)COc1cccc2ccccc12` (configuration not stated), the normalised cell number is 1.31.

As for `COC(=O)[C@H](c1ccccc1Cl)N1CCc2sccc2C1`, the normalised cell number turned out to be 1.36.

Consider `C[N+]1(C)CCCC(OC(=O)C(O)(c2ccccc2)c2ccccc2)C1` (configuration not stated), for which the normalised cell number amounted to 1.37.

Consider `O=[N+]([O-])c1cccc2cn[nH]c12`, for which the normalised cell number came out at 1.13.

For the compound `C[C@H]1COc2c(N3CCN(C)CC3)c(F)cc3c(=O)c(C(=O)O)cn1c23`, the normalised cell number stood at 1.13.

Regarding `CC(C)NCC(O)COc1ccc(CC(N)=O)cc1` (configuration not stated), the normalised cell number was determined as 1.09.

`CNCCC(Oc1ccc(C(F)(F)F)cc1)c1ccccc1` (configuration not stated) displayed a normalised cell number of 1.15.

Compound `CC1=C(/C=C/C(C)=C/C=C/C(C)=C\C(=O)O)C(C)(C)CCC1` registered a normalised cell number of 1.18.

For `CCc1ccc(CCOc2ccc(CC3SC(=O)NC3=O)cc2)nc1` (configuration not stated), the normalised cell number stood at 1.27.

For the compound `CC[C@H]1OC(=O)[C@H](C)[C@@H](O[C@H]2C[C@@](C)(OC)[C@@H](O)[C@H](C)O2)[C@H](C)[C@@H](O[C@@H]2O[C@H](C)C[C@H](N(C)C)[C@H]2O)[C@](C)(OC)C[C@@H](C)C(=O)[C@H](C)[C@@H](O)[C@]1(C)O`, the normalised cell number stood at 1.04.
